Screening results: PubChem BioAssay, National Center for Advancing Translational Sciences (NCATS)
ATXN viability: reduces viability in counter-screen for ATXN expression inhibitors. S2 cells (HEK-293 line with an ATXN2-luciferase reporter) viability, CellTiter-Fluor protease fluorescence, 24 h. Potency, µM (series often up to 56.7 µM), actives largely listed as cytotoxic. AID 651635. 0.49% of 400,000 active; further: nearly all actives have a fitted effect of over 40% in size
ALOX12 inh: ALOX12 (human) lipoxygenase inhibition | P18054 | Potency, µM (top dose mostly 108 µM), inactives show at the top dose activity change, negative = inhibition, most hits filed as inhibitors | purified 12hLO, xylenol orange hydroperoxide absorbance | 1.1% of 580,000 active; further: on the % scale 0 is the no-effect control and ±100 the full control effect
Target sequence (P18054 whole entry, looked up): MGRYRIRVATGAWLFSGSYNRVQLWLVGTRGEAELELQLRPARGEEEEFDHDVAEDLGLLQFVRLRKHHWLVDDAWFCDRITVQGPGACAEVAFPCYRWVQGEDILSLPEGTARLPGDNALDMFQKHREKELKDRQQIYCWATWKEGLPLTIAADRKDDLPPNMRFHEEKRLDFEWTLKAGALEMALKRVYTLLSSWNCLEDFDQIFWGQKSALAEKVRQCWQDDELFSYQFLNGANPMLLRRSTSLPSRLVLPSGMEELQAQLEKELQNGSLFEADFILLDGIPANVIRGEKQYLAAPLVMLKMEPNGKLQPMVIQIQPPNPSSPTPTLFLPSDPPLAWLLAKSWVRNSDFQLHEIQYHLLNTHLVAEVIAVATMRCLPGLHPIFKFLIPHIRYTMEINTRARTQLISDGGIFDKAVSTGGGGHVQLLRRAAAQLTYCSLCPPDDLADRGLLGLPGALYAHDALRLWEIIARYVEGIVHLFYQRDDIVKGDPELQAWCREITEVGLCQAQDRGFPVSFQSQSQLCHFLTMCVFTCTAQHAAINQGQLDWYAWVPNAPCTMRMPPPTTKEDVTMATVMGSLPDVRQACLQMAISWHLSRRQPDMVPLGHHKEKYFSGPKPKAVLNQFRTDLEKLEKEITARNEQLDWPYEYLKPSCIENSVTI
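Purified human 12hLO at 150 nM in 25 mM Hepes, 0.01% Triton X-100, pH 7.0, preincubated 15 min at room temperature with compound. Reaction started with 40 uM arachidonic acid, 30 min at room temperature. Hydroperoxide measured by Fe-xylenol orange, 573/405 nm absorbance ratio.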
HepG2 viability: counter-screen for TGF-b inhibitors: cytotoxicity in HepG2 cells. HepG2 CAGA-GFP viability, ATP luminescence, 18 h. Potency, µM (series often up to 46.1 µM), without a hit: top-dose activity change, negative = cytotoxicity, most hits filed as cytotoxic. 0.76% of 410,000 active
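HepG2 CAGA-GFP cells (1000/well, DMEM with 1% FBS) received compound, then TGF-beta at 500 pg/mL final, and were incubated 18 hours at 37 degrees C. Viability was read by CellTiter-Glo luminescence. Media-only wells were set as complete cell-killing and DMSO as no toxicity.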
TGFb inhibitor: inhibitors of TGF-b signaling | HepG2 CAGA-GFP TGF-b/SMAD3 reporter, GFP fluorescence, 18 h; TGF-beta stimulated, 500 pg/mL final | 1.2% of 410,000 active | Potency, µM (highest dose often 46.1 µM), for the others: at the highest dose activity, negative = inhibition, most hits filed as inhibitors; further: on the % scale 0 is the no-effect control and ±100 the full control effect; nearly all actives have a fitted effect of over 65% in size
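Inhibition was scored as loss of TGF-beta-induced (500 pg/mL final, 18 hours, 37 degrees C) GFP in HEPG2 cells carrying a CAGA-GFP reporter, in DMEM with 1% FBS. Well GFP was summed per cell; Activity was normalised to unstimulated and stimulated DMSO wells, then concentration-response fitting.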
ATXN2 expr inh: ATXN2 expression inhibition. HEK-293 ATXN2-luciferase reporter, luminescence, 24 h. Potency, µM (series often up to 57 µM), for the others: at the highest dose activity change, negative = inhibition, actives largely listed as inhibitors. 0.72% of 360,000 active. AID 1745845; further: on the % scale 0 is the no-effect control and ±100 the full control effect; nearly all actives have a fitted effect of over 55% in size
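ATXN2-luciferase reporter cells (luciferase flanked by upstream and downstream ATXN2 gene portions) were treated 24 h at 37 °C with compounds at up to 57 uM. SteadyGlo luminescence gave expression; GF-AFC fluorescence gave viability.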
* marks the source's active call; other numbers are inactive results; i = inactive; ? = inconclusive; / = no result shown; ! = a repeat was not active; [ ] = dose if it differs, or a comment. An excerpt weighted towards active compounds, which were near 2.7% of everything screened. The call rests on the fitted dose curve; in most records, active means well fitted curve in the direction sought with a large enough effect; inconclusive means small, poorly fitted or top-dose-only effect, or another doubt; inactive means no such curve, though single readings can be large; an effect the other way counts as inactive or inconclusive. Potency means the concentration at half of the fitted maximal effect.

SMILES	ATXN viability	ALOX12 inh	HepG2 viability	TGFb inhibitor	ATXN2 expr inh
O=C1c2cnc(-c3cc4ccccc4o3)nc2OCCN1c1ccccc1	/	22.7%[176 µM]	/	/	/
Cc1cccc(C)c1NC(=O)c1ccc([N+](=O)[O-])s1	i	1.1%	-88.3%	?	/
CC(NNC(=S)N1CCCCCC1)c1ccc2ccccc2n1 (stereo not given)	/	?	-14.5%	?	8.91µM*
O=S(=O)(Nc1cccc2c1CCCC2)c1ccccc1Cl	/	130.9%	/	/	/
COc1cc(OC)cc(-c2cc3ccc(OC)cc3cn2)c1	?	-17.9%	-86.0%	?	33.2%
COc1cc(/C=N/NC(=O)Cc2cccc(C(F)(F)F)c2)ccc1OCc1ccccc1	/	-11.5%	/	/	/
c1ccc(SCCN2CCN(c3ccccc3)CC2)cc1	i	12.6µM*	-22.3%	-7.5%	3.6%
O=C(COc1ccc2c(c1)CCC2)NCc1ccccc1CN1CCCCC1	/	-18.3%	/	/	/
CC(C)Cc1ccc(S(=O)(=O)N2CCN(Cc3noc(CCC(=O)N4CCCCC4)n3)CC2)cc1	/	-25.6%	-25.8%	11.2µM*	/
CCOC(=O)N1CCN(c2ncnc3c2cnn3-c2ccc(Cl)cc2)CC1	/	12.8%	/	/	/
CCC(C)NC(=O)c1ccc(Cl)cc1-n1cnnn1 (stereo not given)	/	3.9%	/	/	/
O=C(Cc1n[nH]c(=O)c2ccccc12)Nc1ccccc1O	/	18.0%	/	/	/
CCOC(=O)C1=C(N)Oc2ccc(Br)cc2[C@@H]1[C@@H](C#N)C(=O)OCC	/	10µM*	/	/	/
CC(C)(C)C(=O)Nc1cc(C(F)(F)F)ccc1N1CCOCC1	i	-5.4%	-10.5%	-1.6%	-11.8%
COc1ccc(N2CSC3=C(C#N)C(c4ccc(OC)c(OC)c4)CC(=O)N3C2)c(OC)c1 (stereo not given)	i	?	-5.4%	-15.9%	-20.2%
CC(=O)Oc1ccc(N(C(C)=O)S(=O)(=O)c2ccc(C)cc2)c2ccccc12	?	28.0%	-36.4%	-29.7%	26.7µM*
Cc1csc2c(N3CCN(C(=O)Nc4ccc(Cl)c(Cl)c4)CC3)ncnc12	?	?	-29.0%	?	20µM*
Cc1cc(C)nc(N/N=C2/CCCC/C2=C\c2ccccc2)n1	?	i	-47.2%	?	0.947µM*
CC(C)c1ccccc1Cc1cc(C(=O)Nc2ccc(S(=O)(=O)c3ccccc3C(C)(C)C)cc2)c(O)c(O)c1O	/	9.68µM*	/	/	?
CN1C[C@@H](NS(=O)(=O)c2ccccc2)C[C@H]1c1nc(-c2ccccn2)no1	/	27.3%[176 µM]	/	/	/
COc1ccc(C(=O)Nc2ccccc2C(=O)N/N=C/c2ccccn2)cc1OC	i	12.6%	-18.0%	?	28.2µM*
N#Cc1c(SCCN2CCOCC2)nc(N2CCCCC2)c2c1CCCC2	/	0.794µM*	/	/	/
N#Cc1ccc(CSc2ccccc2C(=O)Nc2ccc3c(c2)OCCCO3)cc1	/	14.1µM*	/	/	/
CCOC(=O)/C=C1\CN(Cc2cc(OC)c(OC)c(OC)c2)S(=O)(=O)c2ccc(C(F)(F)F)cc21	?	-28.9%	-15.2%	8.91µM*	?
CCCN(CC(=O)Nc1ccccc1C(=O)c1ccccc1)Cc1nnc(-c2ccco2)o1	/	-2.3%	/	/	/
SMILES	ATXN viability	ALOX12 inh	HepG2 viability	TGFb inhibitor	ATXN2 expr inh
COc1ccc2sc(N(CCCN(C)C)C(=O)c3ccc(S(=O)(=O)N4CCCc5ccccc54)cc3)nc2c1	/	?	11.2µM*	22.4µM*	?
CCc1cc(C(c2ccncc2)N2CCN(C)CC2)c(NC(=O)c2ccccc2)s1 (stereo not given)	i	-19.7%	-11.2%	-14.7%	18.5%
Cc1ccc(/C=C/c2ccc(N(C)C)cc2)[n+](C)c1	?	?	-13.9%	-0.1%	/
COc1ccc(C(=O)N2CCC3(CC2)NC(=O)N(c2ccccc2Cl)N3)cc1	/	2.24µM*	/	/	/
C[N+](C)(C)CCOC(=O)C1(c2ccccc2)CCCC1	i	154.4%	6.3%	31.8%	-0.4%
Cc1cc(C)c(NS(=O)(=O)c2ccc(-c3cnc(C4CC4)o3)cc2)c(C)c1	?	-22.6%	-67.3%	1.41µM*	-31.0%
Cc1nn(-c2cc(N3CCCCC3)ccc2N)c(=O)c2ccccc12	i	-1.2%	0.0%	-23.4%	2.0%
O=C(OCCCS(=O)(=O)c1ccccc1)c1ccc(I)cc1	/	-3.5%	/	/	/
Cc1onc(-c2ccccc2Cl)c1C(=O)N1CCN(S(=O)(=O)c2c(F)cccc2F)CC1	/	8.3%	/	/	/
COc1cc([N+](=O)[O-])cc(/C=N/NC(=O)C(C)Nc2cccc3ccccc23)c1O (stereo not given)	?	?	-44.7%	?	20µM*
CCc1ccc(/C=C(/C#N)C(=O)c2c(C)[nH]c3ccccc23)cc1	/	14.1µM*	/	/	/
CSc1ccc(NC(C)=O)cc1	/	-43.6%	/	/	/
COc1ccc(S(=O)(=O)N2CCc3ccccc32)cc1C(=O)N1CCN(c2ncccn2)CC1	/	39.8µM*	/	/	/
COc1cc(/C=N/OCC(=O)NC2CCCCC2)ccc1OCc1ccccc1	i	0.6%	-19.1%	-9.9%	19.8%
O=c1oc2ccccc2c(N2CCCC2)c1NS(=O)(=O)c1ccc(F)cc1	/	-23.5%	/	/	/
COc1ccc(C(=O)Nc2nc3c(s2)C[C@@H]2[C@](C)(CO)[C@H](O)CC[C@@]2(C)[C@@H]3CC(=O)N2CCOCC2)cc1	/	89.1µM*	/	/	/
CCCc1sc(N/N=C/c2ccccn2)nc1-c1ccc(F)cc1	15.8µM*	/	-105.5%	11.2µM*	3.98µM*
O=C(Nc1nc(-c2cccs2)cs1)c1ccc([N+](=O)[O-])o1	?	?	11.2µM*	?	-23.5%
O=c1[nH]c(=O)n([C@H]2C[C@@H](O)[C@@H](CO)O2)cc1F	/	-11.1%[57.4 µM]	-36.6%	?	1.09µM*
C=CC[C@H](CC(=O)N(CCO)Cc1ccccc1)C(=O)NC[C@H](OC(=O)[C@@H](CC=C)Cc1ccc(F)cc1)c1ccccc1	25.1µM*	?	-40.3%	?	?
O=[N+]([O-])c1ccc2c(c1)-c1ccccc1C2O (stereo not given)	?	7.08µM*	64.9%	35.9%	/
CC(C)c1cc(-c2n[nH]c(=O)n2-c2ccc3c(ccn3C)c2)c(O)cc1O	/	-29.9%[57.4 µM]	/	/	0.0769µM*
CCOC(=O)C1=C(N)c2ccccc2CC1C1CCCC1 (stereo not given)	i	-1.4%	-116.3%	12.6µM*	/
O=Cc1ccc(N2CCCC2)c([N+](=O)[O-])c1	i	-11.3%	-2.9%	?	-25.1%[11.3 µM]
